CHX counter = affects cycloheximide protein synthesis inhibition readout, counter-screen | cell reporter, cycloheximide protein synthesis inhibition counterscreen | max response, % | hit rate 12% among 300,000; in the data active means max response mostly above about 13%, no sharp cut-off; inactive means mostly below about 14%; further: read at 38.3 µM for the half of the compounds with a filed dose; 0% is about no effect
HCMV inh = inhibitors of human cytomegalovirus. activity change, negative = inhibition, % at 57.5 µM. AID 1259415. HFF cells, HCMV-luciferase reporter, 72 h; stronger effect = lower value. hit rate 4.5% among 410,000; in the data active means activity change below about -60%; inconclusive means no clear call, values can overlap the other calls; inactive means above about -39%; further: on the % scale 0 is the no-effect control and ±100 the full control effect
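After 16 h attachment at 37C, HFF cells received test compound and HCMV-luciferase (1 PFU/cell); reporter luminescence read 72 h later, data normalized against buffer-only and known inhibitor Salinomycin.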
Pf growth 48h = P. falciparum growth inhibition at 48 hours (one generation); P. falciparum luciferase growth in erythrocytes, 48 h; Potency, µM (highest dose often 28.7 µM), inactives show at the highest dose activity change, negative = inhibition, actives largely listed as inhibitors; hit rate 5.9% among 310,000; further: potency means the concentration at half of the fitted maximal effect; on the % scale 0 is the no-effect control and ±100 the full control effect
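Compounds are pin-transferred into medium, infected erythrocytes (2% hematocrit, 0.1% parasitemia final) are added, and plates sit one parasite generation at 37 C in 5% CO2. Detection reagent is then added and luminescence measured.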
Pf growth 96h = P. falciparum growth inhibition at 96 hour, primary screen for plastid delayed-death inhibitors | P. falciparum luciferase reporter growth, 96 h | Potency, µM (doses to about 28.7 µM), without a hit: at the highest dose activity change, negative = inhibition, most hits filed as inhibitors | hit rate 6.9% among 320,000; further: potency means the concentration at half of the fitted maximal effect; on the % scale 0 is the no-effect control and ±100 the full control effect
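Two parasite generations (96 h, 37 C, 5% CO2) of compound exposure in infected erythrocytes (0.05% parasitemia, 2% hematocrit). Luciferase-reporter P. falciparum; decreased luminescence indicates inhibited growth, aimed at apicoplast-acting delayed death.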
Shiga toxin inh = Shiga toxin inhibition; Vero cells, Shiga toxin protein synthesis inhibition reporter; inhibition, % at 38.7 µM; hit rate 9.2% among 290,000; AID 2315; in the data active means inhibition mostly above about 28%, no sharp cut-off; inactive means mostly below about 43%; further: 0% is about no effect
* hit, by the source's call; [ ] = dose if it differs, or a comment. The list is not random: actives were taken first. Their share in the collection is about 20%. Unless noted, the call rests on the fitted dose curve; in most records, active means well fitted inhibition curve with a large enough effect; inconclusive means small, poorly fitted or top-dose-only effect, or another doubt; inactive means no such curve, though single readings can be large or run the other way.

For COc1cccc(C(C(=O)NC2CCCC2)N(C(=O)c2ccco2)c2ccccc2)c1OC (stereo unspecified) the results were CHX counter -2.8, HCMV inh -29.9, Pf growth 48h 9.28µM*, Pf growth 96h -19.0% and Shiga toxin inh 0.8.
O=[N+]([O-])c1ccc(/C=N/NC(=S)Nc2ccccc2C(F)(F)F)o1 was read as CHX counter -6.4, HCMV inh 11.9, Pf growth 48h -6.2%, Pf growth 96h inconclusive and Shiga toxin inh -8.0.
For COc1ccccc1C(=O)Nc1cc(-c2ccc(C)cc2)no1 the results were CHX counter 24.6*, HCMV inh 164.1, Pf growth 48h 13.0%[0.00184 µM], Pf growth 96h 48.9% and Shiga toxin inh 83.0*.
Screening CC(NC(=O)NC(=O)c1cccc([N+](=O)[O-])c1)C1CC1 (stereo unspecified) returned CHX counter 6.7, Pf growth 48h 10.4µM*, Pf growth 96h 22.4% and Shiga toxin inh 14.2.
Screening Cc1cccc2c(=O)cc(CSCC(=O)Nc3ccc(Cl)cc3)[nH]c12 returned HCMV inh -0.8.
For Cc1ccc(NC(=O)Cc2ccsc2)cc1S(=O)(=O)N1CCOCC1 the results were HCMV inh -29.1.
Screening O=S(=O)(c1ccccc1)c1cnc2ccccc2c1 returned HCMV inh -6.3, Pf growth 48h inconclusive and Pf growth 96h 33.1%.
COc1ccccc1NC(=O)C1=C(C)Nc2nc3ccccc3n2C1c1cccc(OC)c1OC (stereo unspecified) was read as HCMV inh -6.7.
`CN(C#N)c1nc(Cl)nc(Nc2cccc(Cl)c2)n1` gave CHX counter 4.2, HCMV inh -28.1, Pf growth 48h 0.4%, Pf growth 96h 9.3% and Shiga toxin inh -9.4.
For CSc1ncccc1C(=O)NCCc1ccccc1F the results were CHX counter 10.7, HCMV inh 35.3, Pf growth 48h 32.7%, Pf growth 96h -24.1% and Shiga toxin inh 0.9.
COc1ccc(S(=O)(=O)N2CCCCC2)cc1NC(=O)CCOc1cc(C)ccc1C was read as HCMV inh 0.0, Pf growth 48h inconclusive and Pf growth 96h 11.7µM*.
Screening O=C(CCCc1ccccn1)c1ccc(-c2ccccc2)cc1 returned HCMV inh 42.7.
Screening CCOc1ccc(S(=O)(=O)N(C)C2CCCCC2)cc1 returned CHX counter -1.1, HCMV inh -12.4, Pf growth 48h 28.4%, Pf growth 96h 1.65µM* and Shiga toxin inh -8.9.
For Cc1ccc2c(c1)c1cccc3c1n2CCN3CCC(N)=O the results were CHX counter 34.2*, Pf growth 48h 78.1%, Pf growth 96h inconclusive and Shiga toxin inh 189.6*.
Screening CN(CC(=O)N1CCCCCC1)S(=O)(=O)c1ccc(Br)s1 returned CHX counter 32.6*, HCMV inh 17.7, Pf growth 48h 20.3%, Pf growth 96h 34.2% and Shiga toxin inh 80.4*.
For COc1cc(/C=N/NC(=O)c2ccncc2)ccc1OCC(=O)Nc1ccc(C)c(C)c1 the results were CHX counter 13.0*, HCMV inh -21.9, Pf growth 48h -10.4%, Pf growth 96h 10.5% and Shiga toxin inh 40.1.
Screening CC(=O)NCCOC(=O)Nc1cccnc1 returned CHX counter -3.8, HCMV inh 33.8, Pf growth 48h 1.85µM*, Pf growth 96h 23.5% and Shiga toxin inh 22.5.
Screening CCOC(=O)c1sc(C)c2c1NC(c1ccc(Cl)cc1)NC2=O (stereo unspecified) returned CHX counter -2.7, HCMV inh -19.7, Pf growth 48h 0.0%, Pf growth 96h 0.0% and Shiga toxin inh -2.0.
For Cc1nn2c(N3CCOCC3)cc(C(C)(C)C)nc2c1-c1ccc(Cl)cc1 the results were CHX counter -0.8, HCMV inh -17.9, Pf growth 48h -16.7%, Pf growth 96h -6.9% and Shiga toxin inh 2.5.
For O=C(Nc1ccc2oc(-c3ccccc3Cl)nc2c1)c1cncc(Br)c1 the results were CHX counter 65.8*, HCMV inh -18.1, Pf growth 48h 126.3%, Pf growth 96h -6.2% and Shiga toxin inh 70.7*.
For CCNC(=O)CC1C(=O)N(c2ccccc2)C(=O)N1CCc1ccc(OC)c(OC)c1 (stereo unspecified) the results were CHX counter -0.4, HCMV inh -19.8, Pf growth 96h 29.2% and Shiga toxin inh -13.2.
`COC(=O)C1=C(C)NC(C)=C(C(=O)OC(C)C)C1c1cccc2nonc12` (stereo unspecified) gave CHX counter -0.8, HCMV inh -3.3 and Shiga toxin inh -1.4.
Screening CCc1nn(CCCC(=O)NCc2cc(Br)ccc2OC)c(=O)c2cc3occc3n12 returned CHX counter -3.1, HCMV inh -36.9, Pf growth 48h inconclusive, Pf growth 96h 12.2% and Shiga toxin inh -2.8.
Screening CC[C@H](C)[C@@H](C(=O)NCCCCCCCCCCC(=O)N1CCN(C(=O)OC(C)(C)C)CC1)n1cc(CCCCN=C(NC(=O)OC(C)(C)C)NC(=O)OC(C)(C)C)nn1 returned Pf growth 48h 1.17µM* and Pf growth 96h 1.85µM*.
For CCOc1cc(C(=O)NC(C)C2CC3CCC2C3)cc(OCC)c1OCC (stereo unspecified) the results were HCMV inh -23.3.
`O=C(NS(=O)(=O)Nc1ccc(Br)cn1)c1c[nH]c2ccccc12` gave CHX counter -2.9, HCMV inh 1.7, Pf growth 48h 29.8%, Pf growth 96h 18.3% and Shiga toxin inh -6.2.
CC(C)c1ccc(NC(=O)c2ccc3snnc3c2)cc1 was read as CHX counter 1.9, HCMV inh 34.3, Pf growth 48h -0.9%, Pf growth 96h 73.9% and Shiga toxin inh -10.1.
Cc1ccc(-n2ncc(C(=O)NCCN3CCOCC3)c2C2CCN(C(=O)OC(C)(C)C)CC2)c(C)c1 was read as HCMV inh -3.9.
Screening O=C1/C(=C/c2ccccc2)CSc2sccc21 returned CHX counter 13.3, HCMV inh 110.2, Pf growth 96h -0.8% and Shiga toxin inh 47.6.
Cc1ccc(C)c(N2CCN(C(=O)c3cccn3-c3nnc(N4CCCCC4)s3)CC2)c1 was read as HCMV inh 0.0.
Screening COc1cc(NC(=O)COc2cccc(OC)c2)cc(OC)c1 returned CHX counter 8.9, HCMV inh 19.1, Pf growth 48h 8.6%, Pf growth 96h 5.22µM* and Shiga toxin inh -1.2.
